IL2 activator: IL-2 activation. IL-2 activation reporter assay, cell-based qHTS; stimulated with anti-CD3/CD4/CD28 beads; in transgenic mouse T cells. activation, % (series mostly up to about 46 µM). hit rate 0.065% among 360,000; in the data active means activation above about 50%; inconclusive means mostly about 30% to 49%; further: 0% is about no effect
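Screening format: compound pinned onto unstimulated transgenic mouse T cells, 60 min incubation, then anti-CD3/anti-CD4/anti-CD28 bead stimulation for 18 hours at 37 degrees C, followed by EGFP and DsRed detection.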
TrxR1 substrate: rat thioredoxin reductase 1 substrate activity. hit rate 0.01% among 390,000. Potency, µM (titrated, usually from 114 µM), for the others: at the highest dose activity change, negative = substrate turnover. O89049. AID 588456. purified TrxR1 substrate turnover, NADPH consumption readout; further: potency means the concentration at half of the fitted maximal effect; on the % scale 0 is the no-effect control and ±100 the full control effect; nearly all actives have a fitted effect of over 50% in size
Target sequence (O89049 whole entry, looked up): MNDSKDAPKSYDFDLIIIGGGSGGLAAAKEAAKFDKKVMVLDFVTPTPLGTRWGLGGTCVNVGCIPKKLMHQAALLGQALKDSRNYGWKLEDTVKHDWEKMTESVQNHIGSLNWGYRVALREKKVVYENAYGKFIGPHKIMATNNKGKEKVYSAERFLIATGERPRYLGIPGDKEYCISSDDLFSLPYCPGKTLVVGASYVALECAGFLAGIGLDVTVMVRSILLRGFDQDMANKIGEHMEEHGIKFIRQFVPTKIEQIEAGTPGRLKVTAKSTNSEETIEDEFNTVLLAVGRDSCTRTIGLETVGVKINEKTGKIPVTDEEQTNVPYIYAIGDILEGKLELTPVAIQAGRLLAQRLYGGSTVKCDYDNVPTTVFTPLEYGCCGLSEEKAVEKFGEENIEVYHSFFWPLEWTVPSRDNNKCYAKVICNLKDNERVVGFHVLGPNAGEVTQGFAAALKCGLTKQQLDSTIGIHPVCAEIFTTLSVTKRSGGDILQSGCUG
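Rat TrxR1, dispensed at 90 nM, was prereduced with 400 uM NADPH (final) for 5 min at ~22 deg C, then incubated with compound 15 min before 400 uM selenite. A first-read NADPH fluorescence drop versus no-compound background flagged substrates.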
rTrxR1 inhibitor: rat TrxR1 inhibition. Potency, µM (highest dose often 114 µM), for inactives: top-dose activity change, negative = inhibition, hits mostly inhibitors. recombinant rTrxR1, NADPH fluorescence consumption, selenite substrate. AID 588453. hit rate 1% among 390,000; further: potency means the concentration at half of the fitted maximal effect; on the % scale 0 is the no-effect control and ±100 the full control effect; nearly all actives have a fitted effect of over 65% in size
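Rat TrxR1 (90 nM in the dispensed reagent) was pre-reduced with 400 uM NADPH for 5 min at room temperature, then incubated with compound for 15 min. After 400 uM selenite was added, NADPH fluorescence (Ex 340/Em 450 nm) was followed for 8 min.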
mIDH1 inhibitor: inhibitors of human mutant IDH1 R132H | O75874 | IDH1-R132H enzyme, NADPH consumption, diaphorase/resazurin fluorescence | Potency, µM (highest dose often 76.6 µM), for the others: at the highest dose activity change, negative = inhibition, actives largely listed as inhibitors | hit rate 0.093% among 390,000; further: potency means the concentration at half of the fitted maximal effect; on the % scale 0 is the no-effect control and ±100 the full control effect; nearly all actives have a fitted effect of over 65% in size
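IDH1-R132H (0.5 ug/mL) preincubated 30 min with compound, then NADPH (0.016 mM) and alpha-KG (2 mM) added; 80 min at RT, pH 7.5. Remaining NADPH coupled via diaphorase/resazurin to fluorescence (540/590 nm); concentration-response curves normalized to no-enzyme control.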
BRCA1 expr act: increases BRCA1 expression | MCF7-BRCA1-FFLuc reporter, luminescence, 48 h; response scale: scaled: vehicle 0%, 10 µM genistein 100% | Potency, µM (top dose mostly 46.1 µM), for inactives: top-dose activation, usual class: activators | hit rate 1.1% among 380,000 | AID 624202; further: potency means the concentration at half of the fitted maximal effect; nearly all actives have a fitted effect of over 80% in size
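MCF7-BRCA1-FFLuc, 2000 cells/well; 2 h attach, 37 °C/5% CO2; compound 48 h; luciferase substrate 15 min; luminescence end-point. Norm. to genistein 10 microM max activation and DMSO; concentration-response curves fitted.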
Giardia kill: Giardia lamblia killing. Giardia lamblia trophozoite viability. activity change, % at 7.66 µM, hits read low. hit rate 0.15% among 340,000. AID 540267; in the data active means activity change below about -80%; inconclusive means between about -30% and that limit;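 further: parasites exposed to compound for two days anaerobically before the ATP read; on the % scale 0 is the no-effect control and ±100 the full control effect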
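Compounds were tested on trophozoites seeded at 100 cells/well and held 48 hrs at 37 deg C anaerobically. An ATP-based luminescent kit measured the remaining live cells.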
Numbers without * were called inactive; ? = inconclusive; / = no result shown; [ ] = dose if it differs, or a comment. An excerpt weighted towards active compounds, which were near 2.2% of everything screened. Unless noted, the call rests on the fitted dose curve; in most records, active means well fitted curve in the direction sought with a large enough effect; inconclusive means small, poorly fitted or top-dose-only effect, or another doubt; inactive means no such curve, though single readings can be large; an effect the other way counts as inactive or inconclusive.

SMILES	IL2 activator	TrxR1 substrate	rTrxR1 inhibitor	mIDH1 inhibitor	BRCA1 expr act	Giardia kill
O=C(CS(=O)(=O)c1ccccc1)Nc1ncc([N+](=O)[O-])s1	2.2	1.9%[57.1 µM]	10.6%[57.1 µM]	0.3%	-0.6%	?
O=C(CSc1nnc(-c2ccccc2Cl)o1)N1CCCCC1	-1.4	-0.7%[57.1 µM]	-2.7%[57.1 µM]	0.9%	64.1%	6.8
O=C(Nc1ccc2c(c1)CCC2)c1cnn2c1NC(=C1CC1)C=C2C(F)F	/	-6.9%	-1.1%	/	3.4%	9.4
CC(=O)Oc1oc(-c2ccccc2)nc1C=Nc1ccccc1	-2.3	-13.4%	39.8µM*	-0.8%	-3.1%	-3.1
O=C(CSc1cn(Cc2ccccc2)c2ccccc12)N1CCOCC1	-2.8	4.6%[57.1 µM]	-5.7%[57.1 µM]	12.4%	7.94µM*	12.6
CCC(=O)N1CCc2cc(CNS(=O)(=O)c3ccc(C(C)C)cc3)ccc21	/	1.9%	14.2%	-5.3%	2.7%	/
O=C(c1ccccc1)c1cc2ccccc2o1	-0.1	-6.8%[57.1 µM]	9.2%[57.1 µM]	9.2%	10µM*	-2.4
NS(=O)(=O)c1ccc(N/C=C\C(=O)c2ccc(F)cc2)cc1	-0.9	6.6%[57.1 µM]	11.0%[57.1 µM]	5.3%	1µM*	6.7
COc1ccc(CNC(=O)Cn2cccc2C(=O)c2ccccc2C)cc1	1.3	0.2%	16.8%	10.2%	8.6%	-3.7
COc1ccc(CC(=O)OCC(=O)Nc2ccc(C(=O)Nc3ccc(OC)cc3)cc2)cc1	0.5	-1.7%	15.6%	0.1%	11.2µM*	9.7
COn1c(-c2ccc(Cl)cc2)nc2ncccc21	1.7	12.6%	-11.0%	0.3%	7.08µM*	-12.6
COc1ccccc1C(=O)NC(=O)OCCn1c(C)cnc1[N+](=O)[O-]	-0.4	-2.7%	8.3%	-10.6%	0.0%	-82.0*
CC(NC(=O)C12CC3CC(CC(C3)C1)C2)C(=O)N/N=C/C1=C(N2CCOCC2)C(=C\c2cccc([N+](=O)[O-])c2)/CC1 (configuration not stated)	5.0	-11.9%	-3.7%[57.1 µM]	-1.5%	-19.0%	-6.3
Cc1ccc(C)n1-c1c(C(=O)NCCCN2CCN(c3ccc(F)cc3)CC2)sc2ncccc12	/	4.6%[57.1 µM]	31.1%[57.1 µM]	-15.2%	/	/
O=c1c(Cl)c(Nc2cccc(Cl)c2)cnn1-c1nc2ccccc2s1	-0.8	-6.6%	?	5.0%	14.1µM*	-2.2
COc1ccc(-c2n[nH]c3c2C(c2ccc(O)cc2)N(c2ccc(Br)cc2)C3=O)cc1 (configuration not stated)	/	-4.5%	7.4%	-1.4%	/	/
Cc1cc2c(cc1S(=O)(=O)Nc1cccc(C#N)c1)OCC(=O)N2	/	0.8%[57.1 µM]	15.2%[57.1 µM]	-14.0%	/	/
N/C(CS(=O)(=O)c1ccccc1)=N\OC(=O)c1ccc(F)cc1	-1.7	-2.9%	14.5%	-4.0%	11.2µM*	-7.2
N=C1C(c2nc3ccccc3s2)=C(O)CN1Cc1ccco1	2.5	-2.5%	?	8.2%	7.08µM*	3.1
CCN1CCN(C(c2ccc(C(F)(F)F)cc2)c2ccc3cccnc3c2O)CC1 (configuration not stated)	-6.6	5.7%[57.1 µM]	3.55µM*	-0.8%	-89.8%	-4.6
Cc1ccc(N2C(=O)N(CC(=O)Nc3cccc(Cl)c3)C(=O)C2C)cc1 (configuration not stated)	-3.8	-6.4%	-10.2%	5.5%	-11.8%	8.6
Cn1c(N)c(C(=O)CSc2ccc3c(c2)OCCO3)c(=O)n(C)c1=O	0.7	-5.2%	5.2%[57.1 µM]	11.4%	21.0%	-27.7
COc1ccc(CNC(=O)c2ccc(C(C)(C)C)cc2)cc1	-0.6	4.3%[57.1 µM]	29.8%[57.1 µM]	0.7%	3.55µM*	-2.5
O=C1CN(C(=O)COc2ccc(Cl)cc2Cl)c2ccccc2N1	-2.1	3.6%	11.7%	-0.1%	23.2%	2.2
O=C(NCc1ccc2c(c1)OCO2)c1cnc2n(c1=O)CCS2	2.7	-3.1%	23.6%	14.7%	39.0%	?
SMILES	IL2 activator	TrxR1 substrate	rTrxR1 inhibitor	mIDH1 inhibitor	BRCA1 expr act	Giardia kill
COc1cccc(C(c2c(O)nc(SC)n(C)c2=O)c2c(O)nc(SC)n(C)c2=O)c1	-1.7	-5.2%	?	2.5%	-0.4%	-7.4
CCOC(=O)/C(C#N)=C/Nc1ccccc1OC	-3.2	-2.3%	-1.9%	2.5%	2.24µM*	-1.0
O=C(Nc1ccccc1)C1C2CCCCC21 (configuration not stated)	0.4	-2.9%[57.1 µM]	15.6%[57.1 µM]	9.5%	57.1%	-25.6
O=C(O)/C=C/C(=O)Nc1ccc(O)cc1	-0.3	-1.3%	70.8µM*	12.9%	-5.2%	34.7
COc1cccc(-n2c(CCn3nc(C)c([N+](=O)[O-])c3C)n[nH]c2=S)c1	0.3	2.8%	?	5.7%	1.2%	41.5
Cc1cccc(COc2ncnc3nc[nH]c23)c1	-3.9	11.1%	25.0%	6.8%	10µM*	15.0
COc1ccc(-n2[nH]c3c(cnc4ccccc43)c2=O)cc1	0.1	/	/	/	14.1µM*	/
c1ccc(CCn2nnc3ccccc32)cc1	-0.7	-3.7%	17.5%	2.6%	12.6µM*	-4.5
O=C(C[n+]1cc(-c2ccc(F)cc2)n2c1CCC2)c1cccs1	-1.5	11.9%[11.4 µM]	22.6%[11.4 µM]	3.0%	2µM*	-11.4
CC(C)CNC(=O)C1Nc2ccc(C(F)(F)F)cc2C2C=CCC12 (configuration not stated)	-1.4	-2.3%[57.1 µM]	-14.7%[57.1 µM]	-17.7%	67.8%	-0.8
Brc1ccc(C2Nc3cccc4cccc(c34)N2)o1	-1.7	3.4%	25.1µM*	15.8%	-56.0%	-17.6
c1ccc(C2Nc3cccc4cccc(c34)N2)cc1	0.5	9.6%	?	7.4%	-49.1%	21.2
COc1ccc(CCNC(=O)c2cnc3sc(N4CCC(C)CC4)nn3c2=O)cc1OC	/	11.1%[57.1 µM]	24.1%[57.1 µM]	-1.9%	/	/
O=c1c2cc3c(cc2nc2sc(Nc4ccccc4)nn12)OCO3	/	4.8%[2.29 µM]	11.6%	0.0%	/	/
O=C(Nc1nnc(Cc2ccccc2)s1)C1CCN(C(=O)c2cccs2)CC1	/	3.2%	24.5%	/	-19.1%	-14.2
CCn1c(CN2CCCCC2)nc2cc(NC(=O)c3cccc([N+](=O)[O-])c3)ccc21	/	-1.9%	22.0%	-8.2%	/	/
Cc1cccc(C(=O)Nc2nc3ccc(S(C)(=O)=O)cc3s2)c1	-0.1	3.6%	22.4%	9.8%	3.16µM*	-6.9
O=c1oc2cc(O)ccc2cc1-c1ccccc1	0.9	877.1%	52.2%	9.4%	10µM*	-23.2
COc1ccc(NC(=O)n2nc(OC(=O)c3cccs3)cc2N)cc1	-2.0	0.0%	?	2.8%	12.6µM*	10.4
CN(C)/C=N/c1sc2c(c1C#N)CCCC2	0.0	-4.0%	-23.0%	0.0%	?	30.8
COc1cc(OC)c(C(=O)C=Cc2ccc(OC)c(OC)c2)c(OC)c1	-0.4	-21.2%	?	-5.6%	-91.6%	9.2
CC(=O)Nc1ccc2nc(-c3cccn3C)[nH]c2c1	-3.6	-5.9%	-1.6%	0.0%	91.4%	-21.0
CCOc1ccc2nc(N3CCCC(C(=O)Nc4cc(Cl)c(OC)cc4OC)C3)sc2c1 (configuration not stated)	/	-4.4%	10.1%	30.7%	/	/
CON(C)C(=O)/C=C/c1ccc([B-](F)(F)F)cc1	0.2	5.5%	12.4%	2.8%[38.3 µM]	14.1µM*	8.1
CCCCOC(=O)c1ccc(Nc2ncnc3nc[nH]c23)cc1	-1.9	6.3%	17.7%	11.8%	10µM*	-24.2
Cc1ccc2ncc(C)c(/C=C/c3ccc(N(C)C)cc3)c2c1	/	-4.2%	-5.8%	/	/	/
